Most compounds without a hit are left out; they make up all but 28% or so of the library.
CYP2C9 inh = blockers of cytochrome P450 2C9 activity – biochemical, luminescence, ADME assay, primary screen. 96,000 compounds, 20% hits. P11712. inhibition, % at 5 µM. CYP2C9 Supersomes, luciferin-H conversion;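 active means blocking of liver enzyme CYP2C9 beyond about 50% at 5 µM, limit read from the data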
CYP2C9 activ = human CYP2C9 activators, primary screen, biochemical, luminescence; Cytochrome P450 2C9 (Homo sapiens), P11712; recombinant CYP2C9, luciferin-H conversion; stronger effect = higher value; factor 1 = untreated enzyme, 0 = blocked; activation factor at 5 µM; 96,000 compounds, 1.4% hits; AID 1024, 2008;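 active means activation factor of 2 or more for CYP2C9 at a 5 µM dose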
Mac1 fbg enh = enhancers of CD11b/CD18 adhesion to fibrinogen, primary screen, K562 cells, luminescence | Integrin beta-2 (Homo sapiens) + Integrin alpha-M (Homo sapiens), P05107+P11215 | ATPlite luminescence | activation, % at 10 µM | 93,000 compounds, 0.07% hits;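 active means 10 µM primary screen giving 50% or more activity, confirmed by 40% or more on retest at that dose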
CYP2C19 inh = blockers of cytochrome P450 2C19 activity – biochemical, luminescence, ADME assay, primary screen. P33261. CYP2C19 Supersomes, luciferin-H EGE luminescence, 30 min. inhibition, % at 5 µM. 96,000 compounds, 21% hits;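 active means CYP2C19 inhibition above a set limit at 5 µM in the primary screen, cut at about 50% in these data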
Target sequence (P33261 whole entry, looked up): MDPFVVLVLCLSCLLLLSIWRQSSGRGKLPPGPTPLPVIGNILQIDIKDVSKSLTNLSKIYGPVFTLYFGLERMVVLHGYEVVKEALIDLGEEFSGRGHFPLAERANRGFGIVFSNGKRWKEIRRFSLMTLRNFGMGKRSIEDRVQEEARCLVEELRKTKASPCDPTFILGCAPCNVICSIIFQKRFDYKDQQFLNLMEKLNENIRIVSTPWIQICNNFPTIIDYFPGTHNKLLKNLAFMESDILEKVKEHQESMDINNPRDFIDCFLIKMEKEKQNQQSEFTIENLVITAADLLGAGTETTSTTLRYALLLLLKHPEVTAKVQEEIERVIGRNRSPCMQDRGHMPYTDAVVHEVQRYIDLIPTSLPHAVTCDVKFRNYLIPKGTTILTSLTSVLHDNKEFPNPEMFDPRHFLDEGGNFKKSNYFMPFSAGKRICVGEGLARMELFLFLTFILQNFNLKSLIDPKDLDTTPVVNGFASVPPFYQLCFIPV
Mac1 fbg inh = inhibitors of CD11b/CD18 adhesion to fibrinogen, primary screen, K562 cells, luminescence; inhibition, % at 10 µM; Integrin beta-2 (Homo sapiens) + Integrin alpha-M (Homo sapiens), P05107+P11215; AID 1497, 2009; 93,000 compounds, 0.54% hits; ATPlite luminescence; Mn2+ added to activate the integrin;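 active means primary inhibition of 50% or more at 10 µM, then 40% or more on retest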
CYP2C19 activ = human CYP2C19 activators, primary screen, biochemical, luminescence; 96,000 tested, under 10 active; Cytochrome P450 2C19 (Homo sapiens), P33261; activation factor at 5 µM; AID 1025, 2008; recombinant CYP2C19, luciferin-H EGE luminescence; stronger effect = higher value; 0 = fully inhibited enzyme, 1 = untreated enzyme;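 active means activation factor of at least 2 at 5 µM in the primary screen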
Each line names hits and unclear results; the compound was inactive in the other large screens.

Cc1ccc(Cn2c(NCCCn3ccnc3)nc3c2c(=O)n(C)c(=O)n3C)cc1	CYP2C9 inh 98.7, CYP2C19 inh 98.0
CC(CCc1ccco1)NC(=O)CSc1cc(=O)n(C)c2ccccc12 (stereo not drawn)	none
O=C(NCc1cccnc1)c1cccc(S(=O)(=O)N2CCCCC2)c1	CYP2C19 inh 64.9
C/C(CC(=O)N1CCN(C=O)CC1)=N\NC(=O)c1cc2ccccc2cc1O	none (no result: CYP2C9 inh, CYP2C9 activ, CYP2C19 inh, CYP2C19 activ)
Cc1ccc2c(n1)sc1c(-c3ccc(Br)cc3)c(C#N)c(N)nc12	none (no result: Mac1 fbg enh, Mac1 fbg inh)
COc1ccc(C)cc1NC(=O)CSc1nnc(-c2ccco2)n1Cc1ccco1	none
CCOC(=O)c1c(-c2ccc(C)cc2)csc1NC(=S)NC(=O)c1ccccc1	CYP2C9 inh 93.1
COC(=O)c1ccccc1NC(=O)c1cc(C2CC2)on1	none
COCCCNC(=O)Cn1nnc(-c2ccccc2NC(=O)c2ccccc2F)n1	CYP2C9 inh 88, CYP2C19 inh 57
O=C(COc1ccc(S(=O)(=O)N2CCCC2)cc1)NCc1ccco1	none
CCOC(=O)C1CCN(C(=O)c2cnn3c(C)cc(C)nc23)CC1	none
COc1ccc(CCNC(=O)CSc2nnc(-c3ccccc3)o2)cc1OC	CYP2C19 inh 80.7
CC(C)=C(NC(=O)c1ccccc1)C(=O)NCCCC(=O)O	none
O=C(CCn1c(=O)[nH]c2ccsc2c1=O)N1CCc2ccccc2C1	none
O=C(Nc1ccc2c(c1)OCO2)C(c1ccccc1)N1CCCCC1 (stereo not drawn)	CYP2C9 inh 60, CYP2C19 inh 58
Cc1ccc2nsnc2c1S(=O)(=O)N(CCO)Cc1cc2cc3c(cc2[nH]c1=O)OCCO3	none
Cc1ccccc1C(=O)N1CCN(c2ccc([N+](=O)[O-])c(N3CCOCC3)c2)CC1	CYP2C9 inh 58.7, CYP2C19 inh 54.6 (no result: Mac1 fbg enh, Mac1 fbg inh)
O=C(COc1ccccc1)Nc1ccc(S(=O)(=O)N2CCCCCC2)cc1	none
CCCCNCCCOc1cccc(Cl)c1Cl	none
Cc1cccc(C(=O)Oc2ccccc2C2C[C@]3(C)CC(=O)NC3N2C(=O)c2cccc(C)c2)c1 (stereo partly drawn)	CYP2C9 inh 57.4
CC1(c2ccccc2)CC(c2ccccc2)=Nc2nonc2N1 (stereo not drawn)	CYP2C9 inh 51.6, CYP2C19 inh 94.1
Cc1ccc(-c2nc(Nc3ccccc3)n[nH]2)cc1	CYP2C19 inh 69
O=[N+]([O-])c1ccc(O)c(-c2nn[nH]n2)c1	CYP2C9 inh 83.1, CYP2C19 inh 70.1
O=C(Nc1ccc2c(c1)OCO2)c1ccc(Cl)s1	CYP2C9 inh 62.0, CYP2C19 inh 81.4
CCOC(=O)N1CCN(C(=O)C2CCN(S(=O)(=O)c3c(C)cc(C)cc3C)CC2)CC1	CYP2C9 activ 3.4
COc1cccc(Cn2c(Oc3ccccc3)nc3c2c(=O)n(C)c(=O)n3C)c1	CYP2C9 inh 84.9 (no result: Mac1 fbg enh, Mac1 fbg inh)
CC(=O)NC(NC(=S)Nc1ccc(N=Nc2ccccc2)cc1)C(Cl)(Cl)Cl (stereo not drawn)	none (no result: Mac1 fbg enh, Mac1 fbg inh)
CC(C)(Oc1ccc(Cl)cc1)C(=O)Nc1ccc2oc(-c3ccncc3)nc2c1	none
CC(C)CNC(=O)COC(=O)c1cc(S(=O)(=O)N2CCCCC2)ccc1N1CCOCC1	CYP2C9 inh 68.8
CCN(CC)c1ccc(C=Nc2ccc(N(C)C)cc2)c(O)c1	none
N=c1c2c3c(sc2ncn1CCCO)CCCC3	none
O=C(Cn1ncc2c1-c1ccccc1OC2)Nc1cccc(Cl)c1	CYP2C19 inh 56.1
Cc1ccc(N2C(=O)C3ON(c4ccccc4)C(c4ccncc4)C3C2=O)c(C)c1 (stereo not drawn)	CYP2C9 inh 95, CYP2C19 inh 100
CCOC(=O)/C(C#N)=C(\N)C(C)C(=O)Nc1ccccn1 (stereo not drawn)	none
CCOc1ccc2c(c1)C(=NNC(=O)c1ccncc1)c1cc(OCC)ccc1-2	none (no result: CYP2C9 inh, CYP2C9 activ, CYP2C19 inh, CYP2C19 activ)
Cc1cc(Nc2ccc(Br)c(C)c2)n2nc(C)nc2n1	none
N#Cc1cc2c(nc1SCC(=O)Nc1nccs1)CCCCC2	CYP2C9 inh 54
Cc1ccc(CNC(=O)CSc2nc(N3CCCCC3)nc(N3CCCCC3)n2)cc1	CYP2C19 inh 71.1
CCCCc1ccc(NC(=O)C2CCCO2)cc1 (stereo not drawn)	none (no result: Mac1 fbg enh, Mac1 fbg inh)
